Only some compounds are listed: those with a hit (about 9.8% of all), similar ones and a draw of the others.
HttQ103 aggreg – qHTS Multiplex Assay to Identify Dual Action Probes in a Cell Model of Huntington: Aggregate Formation (GFP); Potency, µM (top dose mostly 46.1 µM), for inactives: top-dose activity change, negative = inhibition, hits mostly inhibitors; hit rate 1.1% among 220,000; PC12 HttQ103-GFP aggregates, Acumen cytometry, 40 h; active = well fitted curve in the direction sought with a large enough effect; inconclusive = small, poorly fitted or top-dose-only effect, or another doubt; inactive = no such curve, though single readings can be large; an effect the other way counts as inactive or inconclusive; also: potency is read from the fitted curve at half-maximal effect; % is scaled to controls: 0 for no effect and ±100 for the full control effect; nearly all actives have a fitted effect of over 60% in size
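Ecdysone-promoter PC12 model expressing HTT exon 1 Q103 fused to GFP, induced by tebufenozide at 100 nM final. Compounds titrated; aggregates sized 1–25 µm scored on a 488 nm laser cytometer.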
HTT cytoprotect – qHTS Multiplex Assay to Identify Dual Action Probes in a Cell Model of Huntington: Cytoprotection (ATP) | Potency, µM (titrated, usually from 56.4 µM), for the others: cytoprotection (ATP increase), usual class: activators | PC12 HTT-Q103 induced, cytoprotection, ATP luminescence, 40 h | hit rate 0.14% among 230,000; active = well fitted curve in the direction sought with a large enough effect; inconclusive = small, poorly fitted or top-dose-only effect, or another doubt; inactive = no such curve, though single readings can be large; an effect the other way counts as inactive or inconclusive; also: potency is read from the fitted curve at half-maximal effect; % of control where 0% means no effect; nearly all actives have a fitted effect of over 45% in size
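Quantitative HTS on tebufenozide-induced (100 nM) PC12 cells expressing HTTQ103 exon 1–GFP; compounds tested as a concentration series; survival measured via cellular ATP.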
JMJD2E inh – qHTS Assay for Inhibitors of Human Jumonji Domain Containing 2E (JMJD2E) | Potency, µM (series often up to 57.1 µM), inactives show top-dose activity change, negative = inhibition, usual class: inhibitors | JMJD2E catalytic domain, FDH-coupled NADH fluorescence (FDH is formaldehyde dehydrogenase) | Lysine-specific demethylase 4E (Homo sapiens), B2RXH2 | hit rate 1.6% among 230,000;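 also: potency is read from the fitted curve at half-maximal effect; 0% = wells with enzyme and -100% = buffer wells without enzyme; nearly all actives have a fitted effect of over 50% in size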
CBFb-RUNX1 inh – qHTS Assay for Compounds Blocking the Interaction Between CBF-beta and RUNX1 for the Treatment of Acute Myeloid Leukemia; Runt-related transcription factor 1 (Homo sapiens) + Core-binding factor subunit beta …; AlphaScreen CBFb-His/RUNX1-biotin binding, biochemical; Potency, µM (doses to about 59.8 µM), without a hit: top-dose activity, negative = inhibition, usual class: inhibitors; 230,000 tested, under 10 active; active = well fitted curve in the direction sought with a large enough effect; inconclusive = small, poorly fitted or top-dose-only effect, or another doubt; inactive = no such curve, though single readings can be large; an effect the other way counts as inactive or inconclusive; also: % of control where 0% means no effect
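His-tagged CBF-beta and biotinylated RUNX1 (30 nM each) were premixed 20 min at room temperature, exposed to compound for 15 min, then given nickel-chelate and streptavidin AlphaScreen beads (50 ng each). After 90 min, AlphaScreen signal was read.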
ALDH1A1 inh – qHTS Assay for Inhibitors of Aldehyde Dehydrogenase 1 (ALDH1A1); Purified ALDH1A1, NADH fluorescence, propionaldehyde substrate; Potency, µM (highest dose often 75.3 µM), for the others: at the top dose activity, negative = inhibition, hits mostly inhibitors; hit rate 7.3% among 220,000; AID 1030, 2008;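 also: potency is read from the fitted curve at half-maximal effect; plate controls were no enzyme wells and a reference inhibitor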
Target sequence (P00352 whole entry, looked up): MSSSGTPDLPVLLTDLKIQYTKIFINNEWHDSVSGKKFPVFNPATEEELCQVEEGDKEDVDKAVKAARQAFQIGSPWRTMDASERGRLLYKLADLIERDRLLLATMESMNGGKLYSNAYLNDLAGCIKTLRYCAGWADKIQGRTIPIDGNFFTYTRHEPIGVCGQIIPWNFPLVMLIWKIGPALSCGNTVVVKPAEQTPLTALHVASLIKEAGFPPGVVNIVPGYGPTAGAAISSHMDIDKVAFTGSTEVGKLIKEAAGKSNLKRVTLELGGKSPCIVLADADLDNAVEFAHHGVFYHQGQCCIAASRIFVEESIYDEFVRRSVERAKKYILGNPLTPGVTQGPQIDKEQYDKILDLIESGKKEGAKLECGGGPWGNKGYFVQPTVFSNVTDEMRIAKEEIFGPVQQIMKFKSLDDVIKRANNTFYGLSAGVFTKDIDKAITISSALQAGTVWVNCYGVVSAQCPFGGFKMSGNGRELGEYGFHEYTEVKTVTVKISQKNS
HPGD inh – qHTS Assay for Inhibitors of HPGD (15-Hydroxyprostaglandin Dehydrogenase). 15-hydroxyprostaglandin dehydrogenase [NAD(+)] (Homo sapiens), P15428. hit rate 4.3% among 150,000. Potency, µM, without a hit: at the highest dose activity change, negative = inhibition, usual class: inhibitors. purified HPGD, NADH fluorescence kinetic, PGE2 substrate. AID 894, 2007; also: potency is read from the fitted curve at half-maximal effect; % is scaled to controls: 0 for no effect and ±100 for the full control effect
Target sequence (P15428 whole entry, looked up): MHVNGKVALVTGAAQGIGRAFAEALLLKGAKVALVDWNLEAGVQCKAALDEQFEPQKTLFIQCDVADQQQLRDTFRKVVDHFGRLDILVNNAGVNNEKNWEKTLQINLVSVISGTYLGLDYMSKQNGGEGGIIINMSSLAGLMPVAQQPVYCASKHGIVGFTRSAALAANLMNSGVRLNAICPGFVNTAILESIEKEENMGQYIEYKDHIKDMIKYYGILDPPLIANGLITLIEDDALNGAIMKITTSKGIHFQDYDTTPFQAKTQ
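NADH formation kinetics: reaction with 30 uM PGE2 and 1 mM NAD+ (final), 20 nM enzyme, Tris-HCl pH 8 with Tween 20, after 15 min compound preincubation at room temperature. Fluorescence change, last versus first of five reads.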
* = called active by the depositor; i = inactive; ? = inconclusive; nt = not tested or not shown; [ ] = another dose, or the depositor's remark. Unless noted, calls follow the shape of the dose curve; as a rule, active = well fitted inhibition curve with a large enough effect (not every such curve was filed as active); inconclusive = small, poorly fitted or top-dose-only effect, or another doubt; inactive = no such curve, though single readings can be large or run the other way.

SMILES | HttQ103 aggreg | HTT cytoprotect | JMJD2E inh | CBFb-RUNX1 inh | ALDH1A1 inh | HPGD inh
N#Cc1c(-c2ccccc2)nc(-c2ccccc2)[nH]c1=O | 10.6% | -14.7% | 3.1% | 4.0% | ? | 2µM*
Cc1cc(C(=O)c2ccccc2)c(NC(=O)CN2CCOCC2)s1 | -15.6% | 8.1%[1.9 µM] | 8.0% | -5.4% | 0.7% | 0.3%
CC(=O)c1ccc(N2CCN(Cc3nc(Cc4ccccc4)no3)CC2)cc1 | 17.2%[9.22 µM] | -2.2%[10 µM] | -3.3% | -5.1% | 17.8µM* | nt
COc1ccccc1NC(=O)CCSCCC(=O)Nc1ccccc1OC | 5.1% | 7.8%[0.074 µM] | 3.0% | -8.9% | 14.1µM* | -16.2%
Cc1ccccc1NC(=O)c1cc(N)ccc1N1CCCCC1 | 10.9% | 8.1%[10 µM] | -11.4% | -19.3% | 10µM* | -6.7%
C=CCNc1nnc(SC2CC(=O)N(c3ccc(OC)cc3)C2=O)s1 (centres undefined) | ? | -171.1% | -4.3% | -1.8% | 2µM* | ?
N[C@@H](C(=O)O)c1ccc(C(=O)O)c(O)c1 | nt | 4.4% | ? | 14.2%[21.7 µM] | ? | ?
CC(C)COc1nc2c(c(=O)n(C)c(=O)n2C)n1C | 0.9%[9.22 µM] | 9.9%[10 µM] | 3.8% | -4.0% | nt | nt
C=CCc1c(C)nc(SC)nc1Nc1ccc(C(C)=O)cc1 | ? | -15.9% | ? | 4.8% | 8.91µM* | -29.6%
CC(=O)c1cccc(NC(=O)COC(=O)C2=COCCO2)c1 | 12.5% | -6.1%[10 µM] | 9.0% | 9.3% | 9.2% | nt
CC(C)n1c(O)c(N=NC(=O)c2ccccc2NS(=O)(=O)c2cccs2)c2ccccc21 | ? | 7.8%[10 µM] | -2.4% | -11.6% | -11.1% | -8.9%
O=c1[nH]c(SCc2n[nH]c(=S)n2-c2ccccc2)nc2sc3c(c12)CCC3 | 1.2%[9.22 µM] | -13.5% | -14.2% | 1.8% | -7.9% | 12.6µM*
COC(=O)C1=C(C)NC(=O)NC1c1ccc(-c2ccc(F)cc2)o1 (centres undefined) | 4.6% | 14.0% | -5.5% | -6.5% | -8.1% | nt
COc1cc(C(=S)N2CCCC2)cc(OC)c1OS(=O)(=O)c1ccc(NC(C)=O)cc1 | -12.2% | -6.8%[10 µM] | 0.4% | -13.8% | ? | 22.4µM*
COc1ccc(CNCC(=O)Nc2cccc(S(N)(=O)=O)c2)cc1 | -2.7%[9.22 µM] | ? | 1.3% | 1.6% | ? | nt
CCN(CC)S(=O)(=O)c1ccc2c(c1)nc(SCC(N)=O)n2-c1ccc(OC)cc1 | 14.0%[9.22 µM] | -2.4% | 2.6% | -4.8% | ? | 22.4µM*
CCOC(=O)N1CCN(C(=O)C(=O)NN)CC1 | -15.8%[9.22 µM] | -3.9%[10 µM] | 170.7% | 2.0% | 12.6µM* | nt
Cn1nc(-c2ccccc2)c(N2CCCCC2)cc1=O | 11.2%[9.22 µM] | -20.1% | -4.9% | -2.9% | 28.2µM* | nt
CC(C)(C)NC1=CC(=O)OC12CCCCC2 | -10.7% | 31.7% | 7.7% | 0.7% | -11.8% | -5.4%
CCc1nnc(NC(=O)C2=CCN(S(=O)(=O)c3ccc(F)cc3)CC2)s1 | -15.9%[9.22 µM] | 9.2%[10 µM] | 5.9% | 2.4% | nt | nt
O=C1CN(C(=O)c2ccc(Br)o2)C(c2ccccc2)c2cc(Br)ccc2N1 (centres undefined) | 8.5% | 18.4% | 0.7% | 0.5% | 22.4µM* | -16.1%
C[C@@]12C=Cc3occc3[C@H]1CC[C@]13CC(=O)[C@@H](CC[C@H]12)C3 | nt | nt | nt | -13.2% | nt | nt
CC1CCN(c2cc(C#N)c(C#N)cc2[N+](=O)[O-])CC1 | 19.6% | -32.4% | 2.2% | 3.1% | 6.4% | -7.5%
Cc1ccc(Cn2cc(/C=N/NC(=O)Cc3nnc(NC(=O)c4ccc(C)cc4)s3)c3ccccc32)cc1 | -3.5% | 11.0% | 13.6% | -1.5% | -4.2% | nt
COc1cccc(-c2nnc(SC(C(=O)c3c[nH]c4ccccc34)c3ccccc3)n2C)c1 (centres undefined) | ? | nt | 5.9% | -5.1% | 15.8% | -14.0%
SMILES | HttQ103 aggreg | HTT cytoprotect | JMJD2E inh | CBFb-RUNX1 inh | ALDH1A1 inh | HPGD inh
CC(C)CSc1n[nH]c(N)n1 | -5.1% | -14.1% | 3.6% | -0.3% | 7.9% | nt
COc1cc(C2NC(=S)NC(C)=C2C(=O)Nc2ccc(C)cc2)ccc1O (centres undefined) | -12.0%[9.22 µM] | 2.2%[10 µM] | ? | 5.3% | -2.2% | nt
CCC1CCCCN1C(=O)COc1ccccc1NC(C)=O (centres undefined) | -4.9% | 5.7% | -23.4% | 5.0% | 3.55µM* | nt
Cc1ccc(C(=O)NC2CCCCCC2)o1 | -9.5% | -0.9% | 3.5% | 6.4% | -4.0% | 25.1µM*
CC(=O)c1ccc(NC2=C(N3CCOCC3)C(=O)c3ccccc3C2=O)cc1 | -3.4% | -46.6% | -8.9% | -15.2% | ? | -1.1%
Cc1cc2oc(C(=O)N(Cc3ccccc3)c3ccccn3)cc(=O)c2cc1Cl | -9.9%[9.22 µM] | 1.1%[10 µM] | -6.5% | -1.0% | nt | nt
CCS(=O)(=O)c1ccc2oc(Nc3ccccc3C)nc2c1 | -2.3% | -51.2%[10 µM] | 0.8% | -1.1% | 0.1% | -8.6%
COc1ccc(S(=O)(=O)Nc2ccccc2C(=O)Nc2nc(-c3ccc(F)cc3)cs2)cc1OC | 10µM* | ? | ? | -12.3% | ? | ?
Cc1ccc(C2=NNC(=Nc3ccc(F)cc3)SC2)cc1 | ? | ? | -0.8% | ? | -10.9% | nt
Cc1ccc(-c2c[nH]c(=S)n2-c2ccccc2F)cc1 | 13.0% | -1.8% | -4.2% | -1.6% | 2µM* | nt
NC(=O)CCCCn1ccc(NC(N)=NCC(F)(F)F)n1 | nt | -3.8% | ? | 29.9% | 0.5% | -11.9%
N[C@H](Cc1ccc(O)c(O)c1)C(=O)O | ? | -281.8% | 17.8µM* | nt | ? | -23.4%
COC(=O)CN1C(=S)N(c2ccc(Cl)cc2)C(=O)C1CC(=O)Nc1ccc(F)cc1 (centres undefined) | 5.1% | 2.4%[10 µM] | -5.9% | -22.6% | ? | -13.7%
